# Source: the supplement of paper PMC10105736
# A number with no mark means an inactive call.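 Rule for the calls: active = MAPPIT score above the 99th percentile of random reference set scores in the same batch; inactive = at or below it.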
# B1: GstD1 (protein)
# chain: MVDFYYLPGSSPCRSVIMTAKAVGVELNKKLLNLQAGEHLKPEFLKINPQHTIPTLVDNGFALWESRAIQVYLVEKYGKTDSLYPKCPKKRAVINQRLYFDMGTLYQSFANYYYPQVFAKAPADPEAFKKIEAAFEFLNTFLEGQDYAAGDSLTVADIALVATVSTFEVAKFEISKYANVNRWYENAKKVTPGWEENWAGCLEFKKYFE
# B2: ZIPIC (protein)
# chain: MNCCICQFSVRVPKDIHTDTVGHPPVLISELVLQCTRGTNYVLTEESSTICKKCCEKLARYHKSIQIARKLRGEILELIHSPYMSKDHKQTSYKEDDLDRETTISKFDGNIEEAQQQDEEEQELESVGTTVTLVGPAGIVEEVAEEEHTFIIKQSEEEDEFHSVDLELDIDNEIIINEEEAHEVEEVAHEIEEVAHEIEEEDLLPHDKQEAQEEDFFKEDTMSDFDEHLDGAIEYIISDGEDQEQDNESSGEYTVNIQCPSCPEKFSSRRAYNVHTKREHFPGYVCDQCGKTLQSYSGFIGHLQNHEPVKQFACPVCPERFSRKFRLKHHMAWHSGETPYQCDVCSKRFVHKVALYKHKMIHDSETKRLECQVCGFKTRTKAHLERHMRSHTGDKPFACPVCNKRFSQMYNMKAHLREHESPGTNRHRRFHCSKCTHTFINEQNYDAHVQRDDCTPV
# B3: cactin (protein)
# chain: MPKEKSKHRHRSRSRERRDHRSPDPRSSRNRDRDREREREKDRDHRDHRDKERDQRREREKDKSRDKKREHKSRRRRSSSSSSSPSSSTSSSVPGAPRSPLVKSPMKLLQTLEARRLVEQKDRQRKKEELKAHETPEEKRARRLREKQAKEQRRRERMGWDNEYQTYSNEDNPFGDSNLTSTFHWGKKLEVEGLSNLSTKTVEVLSLQKQLENRRELEKVKKRRQERELERQVREDDLMMQQRAKEAVQFREWQRQEDQFHLEQARLRSEIRIRDGRAKPIDLLAQYVAAGNEPLEECLEMQMHEPYVLLNGLPVEELEDLLVDIKVYEELEQGKHIDFWNDMITIVQDELQRQQKLEAENSSLNQRRDGIHQAVVKDVADIFRGKNAQQLEEMRHRIEAKISGRADGVDISYWESLLSQLKAHMARARLRDRHQALLREKLSLLKRENDNETLQEKVAPQVKEEEMETQDAEDPEVEEGSPEDEEDPLNELRKTVRLYQAGNYSPRYIREEDFTGRRAQNEDVDEPEAEGLLYEEEDDERRTQRQRLLILHPERVDNNQLTPQELRMRNEAKQGMQGDEAEFSVETTLDAVPQLATDKYRPRKPRYFNRVHTGFEWNKYNQTHYDMDNPPPKIVQGYKFNIFYPDLMDKSQTPQYFLTPCADNGDFAVLRFHTGPPYEDIAFKIVNREWEFSYKRGFRCQFHNNIFQLWFHFKRYRYRR
# B4: mats (protein)
# chain: MDFLFGSRSSKTFKPKKNIPEGTHQYDLMKHAAATLGSGNLRNAVALPDGEDLNEWVAVNTVDFFNQINMLYGTITEFCTEETCGIMSAGPKYEYHWADGLTVKKPIKCSAPKYIDYLMTWVQDQLDDETLFPSKIGVPFPKNFHSSAKTILKRLFRVYAHIYHQHFTEVVTLGEEAHLNTSFKHFIFFVQEFNLIERRELAPLQELIDKLTAKDERQI
# B5: PGRP-LE (protein)
# chain: MSESGIKKLSQERTREWLASQEDEELESIAESSVVDSLDYDYTEEEEDADQNTSEEISTMTLGTQIATKKHSIISDTIRDLMNSINSIQTLGNVNISNSTNVHIGNVTNINGNIQIIADGLTQNRRDRRHVSPPRDNAPKTPTHFEDDYQDESEERVRSDVFIRRQKFKIPKELSAIIPRSSWLAQKPMDEPLPLQLPVKYVVILHTATESSEKRAINVRLIRDMQCFHIESRGWNDIAYNFLVGCDGNIYEGRGWKTVGAHTLGYNRISLGISFIGCFMKELPTADALNMCRNLLARGVEDGHISTDYRLICHCQCNSTESPGRRLYEEIQTWPHFYNIEEEEQ
# B6: fog (protein)
# chain: MSPPNCLLAVLALTVFIGANNALPITSRPIEGNVQRMVWEDWVNLDPEQRNLTKEKKITAKSIFTLPFRHCPQGHTLFNQLCIPQSNIDPTDLVKQELILAGGSNGSPPPPPIGDYDYGDDEESEEIVYDLSVIPTAMQDGLPPSVGTGDQALPSEDAPLKFNIFEKKFPTGTGEHEEMPLPPDMAAATYAKNISTTPETSTSITPTSTTTFAVPSVPSGEASNRIPGGVDLLAAPSDAFSTSTTLSMPTSNTTTTSNKDIGQVESIVLPADQEHDGLVHLVTSSLSDNDSDDSSTTLNGFNAEADLAQLLKVDAFWPVYDGSIELLPPLFSHRKVAPPLSADQDVKTKHAVDAAEKVGAELEEEVGEEEVTATDILPSEEDEYTTETATTTGDTTVAEASMDTSTATSTSGQSSPHPPEEPEIDERENRLVLIKSKVQPVQLTTTTSATATTAADVANSSSSTDRFHYQHFVEDESSTTTATPEPSSSTPGDPIEQSDMPASDNDNLMTNTIGGRGDDDDDGGHKATSEIHVQQELRLINELVKGKQRQQHQPQKQQLEPTSTEITSALTSTSTEDATTTTTTTTAYTNWSKVMPQLGQSTSETAATTETVATSGQVNEISLTATSASTEVKHFSITNRSYRNSKIIREDRLTVEPEGIVESAASTESAGTAATTPNSSSNPDGYTPLWWLPSIGWRLDRHLDGNGEDQSLLLRFFSTFRGSNTAATTR
# B7: cora (protein)
# chain: MPAEIKPSAPAEPETPTKSKPKSSSSSHGKPALARVTLLDGSLLDVSIDRKAIGRDVINSICAGLNLIEKDYFGLTYETPTDPRTWLDLEKPVSKFFRTDTWPLTFAVKFYPPEPSQLKEDITRYHLCLQVRNDILEGRLPCTFVTHALLGSYLVQSEMGDYDAEEMPTRAYLKDFKIAPNQTAELEDKVMDLHKTHKGQSPAEAELHYLENAKKLAMYGVDLHPAKDSEGVDIMLGVCASGLLVYRDKLRINRFAWPKILKISYKRHHFYIKIRPGEFEQYESTIGFKLANHRAAKKLWKSCVEHHTFFRLMTPEPVSKSKMFPVFGSTYRYKGRTQAESTNTPVDRTPPKFNRTLSGARLTSRSMDALALAEKEKVARKSSTLDHRGDRNADGDAHSRSPIKNKKEKDADKEAKLREKKQKEKEEKERKEREKRELEEKKKAEKAAKAALAAGAAAGAAVNGNDELNDSNKSDKSSGRRGVGIFSSGRKSKSGSPSKDGKDKSGKDKDKEVGRLGLVVTSGLGDNQQDQNLDEAARNAAKNRGSTTPGVTRQYEYAVDNDGNTSPTRKSYTPGGFRYDQDPNSRKSGADGQEQLSPTSQQKKIGLAFNYAPGNENALKETAEKLKAGQLSPRTQDKLNRGQLSPKSRAKLLQDPLLSPTTRAKLQGSAVDAAAVPLSDSQKRSYSPTKGPQGYSSGAPGSYKPISDPTADFLESQRYNKEPGYVGPSKADVAAGLAGAAGSKKPGSPTKTGKGAPGAAAAAAAGAAGAAAAAAKPKKRRVKIMVITSKFDPSTKRIDAENGSIEHSTGILDPATGLIDTKYGVIDPKKGTLEALNTKTGKKEVFQGDVDGKTGNLHLVSGVADPKTGRLDDTLGQIVCITPQDNPVVELTVITSRIDPATGKIDTVNGDVERSLGVLNLDTGLLDTKYGEINTRTGELKAIDPKSGKIVVSKNVKVDPGTGQITILGIVDPKTNKIDPNQGRLIEVGQQIDPIVEVTSLAGKFDSKRNIIDPKTAQVETSGGQFDPKAGKIDTKYGQIDLVKHTITFNDPKSGKTVTRDIKIEPTTGQIVLKNQVNPKNNKPDKDYARIISLRIVQQRVDPATKAPITEVSASKDKDIVVDPKSNQIWVPTGATDPATKEQQYISSSVDPKTGYVITIYGYLDPKTNEIKKQTKLDPNTIKIEPTSGKIYTATGEVDQATGEPLYAATQVDPESGEVYTKLARVDPKTGKIVIVRILLISKTDERGRPEEIDPSTCEIDPVSGRVLKFFNKTVYVYNMIDPVTGEIVQVDPNDPRFAGARTTVTHTMTLTGEIDPVTGRIKSEYGDIDPNTGDIDPATAVTDPVTGKLILNYAQIDPSHFGKQAQVQTTTETVPITRQQFFDGVKHISKGALRRDSEGSSDDDMTAQYGADQVNEILIGSPAGQAGGKLGKPVSTPTVVKTTTKQVLTKNIDGVTHNVEEEVRNLGTGEVTYSTQEHKADATPTDLSGAYVTATAVTTRTATTHEDLGKNAKTEQLEEKTVATTRTHDPNKQQQRVVTQEVKTTATVTSGDQYQRRDSVSSTSSGDSGTPIDGPYDGASVVRTDNQKSPLFTTSATTGPHVESTRVVLGEDTPGFSGHGEIISTQTVSSKTRTVETITYKTERDGIVETRVEQKITIQSDGDPIDHDKALAEAIQEATAMNPDMTVEKIEIQQQTQ
# B8: me31B (protein)
# chain: MMTEKLNSGHTNLTSKGIINDLQIAGNTSDDMGWKSKLKLPPKDNRFKTTDVTDTRGNEFEEFCLKRELLMGIFEKGWERPSPIQEAAIPIALSGKDVLARAKNGTGKTGAYCIPVLEQIDPTKDYIQALVMVPTRELALQTSQICIELAKHLDIRVMVTTGGTILKDDILRIYQKVQLIIATPGRILDLMDKKVADMSHCRILVLDEADKLLSLDFQGMLDHVILKLPKDPQILLFSATFPLTVKNFMEKHLREPYEINLMEELTLKGVTQYYAFVQERQKVHCLNTLFSKLQINQSIIFCNSTQRVELLAKKITELGYCCYYIHAKMAQAHRNRVFHDFRQGLCRNLVCSDLFTRGIDVQAVNVVINFDFPRMAETYLHRIGRSGRFGHLGIAINLITYEDRFDLHRIEKELGTEIKPIPKVIDPALYVANVGASVGDTCNNSDLNNSANEEGNVSK
# B9: Gnpnat (protein)
# chain: MVQLTEETYLYDPNLLLKLDFHRSPANFKPFISAANPGEPWMKVRPLKDTDYDRGFLQLLSQLTHVGNVNRTQFLTRFSQMKASGDYFVTVIEDTRKNEIIGAASLVIERKFIHNCAVRGRLEDVVVNDTYRGKQLGKLIVVTVSLLAEELGCYKMSLDCKDKLIKFYESLGYVAIPGNSNSMTIRYDEGPTLKRNATSAGSSGTVGDSCQTVSLDFAS
# B10: Smn (protein)
# chain: MSDETNAAVWDDSLLVKTYDESVGLAREALARRLADSTNKREEENAAAAEEEAGEISATGGATSPEPVSFKVGDYARATYVDGVDYEGAVVSINEEKGTCVLRYLGYENEQEVLLVDLLPSWGKRVRREQFLIAKKDEDEQLSRPKASAGSHSKTPKSSRRSRISGGLVMPPMPPVPPMIVGQGDGAEQDFVAMLTAWYMSGYYTGLYQGKKEASTTSGKKKTPKK
# Key:
# Assay in all cases: MAPPIT interaction score (arbitrary units); higher = stronger binary interaction signal, active = hit call of the paper
# GstD8 = settings: MAPPIT configuration: N-N; pair source set: screen_1
# HP5 = settings: MAPPIT configuration: N-N; pair source set: Curagen_low_conf
# Gs1 = settings: pair source set: RRS
# FoxP = settings: MAPPIT configuration: N-N; pair source set: Curagen_high_conf
# GstE4 = settings: MAPPIT configuration: N-C; pair source set: RRS
# PGRP-LE = settings: pair source set: Lit-BM-16
# Wee1 = settings: MAPPIT configuration: N-N; pair source set: Curagen_high_conf
# GILT3 = settings: MAPPIT configuration: N-N; pair source set: Finley_Y2H
# GluRIIC = settings: MAPPIT configuration: N-N; pair source set: Lit-BS-16
# GILT1 = settings: MAPPIT configuration: N-N; pair source set: Curagen_low_conf
# Mad1 = settings: MAPPIT configuration: N-N; pair source set: screen_1
# Gnpnat = settings: MAPPIT configuration: N-N; pair source set: screen_1
# Jhbp2 = settings: pair source set: RRS
# Gem2 = settings: MAPPIT configuration: N-N; pair source set: Lit-BM-16
# Smn = settings: MAPPIT configuration: N-N; pair source set: screen_2
# 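Note: HEK293T cells with Epo stimulation, STAT-responsive firefly luciferase reporter, fold induction versus unstimulated cells divided by the larger fold induction of two negative controls lacking either bait or prey.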
binder,measurement,setting,value
B1,MAPPIT interaction score,GstD8,5.85 (active)
B2,MAPPIT interaction score,HP5,0.196
B3,MAPPIT interaction score,Gs1; MAPPIT configuration: N-C,0.448
same,MAPPIT interaction score,Gs1; MAPPIT configuration: N-N,0.325
B4,MAPPIT interaction score,FoxP,1.25
B5,MAPPIT interaction score,GstE4,0.646
same,MAPPIT interaction score,PGRP-LE; MAPPIT configuration: N-C,3.96 (active)
same,MAPPIT interaction score,PGRP-LE; MAPPIT configuration: N-N,4.49 (active)
same,MAPPIT interaction score,Wee1,2.63 (active)
B6,MAPPIT interaction score,GILT3,-0.488
B7,MAPPIT interaction score,GluRIIC,-0.379
B8,MAPPIT interaction score,GILT1,0.228
same,MAPPIT interaction score,Mad1,0.203
B9,MAPPIT interaction score,Gnpnat,5.14 (active)
same,MAPPIT interaction score,Jhbp2; MAPPIT configuration: N-C,-0.259
same,MAPPIT interaction score,Jhbp2; MAPPIT configuration: N-N,0.242
B10,MAPPIT interaction score,Gem2,6.28 (active)
same,MAPPIT interaction score,Smn,6.24 (active)
